Consider five compounds from PubChem BioAssay.

Assay [1] in a line: anti-His antibody binders, primary screen, artefact control for SMM control protein annotation, biochemical, small-molecule microarray, 635 nm fluorescence (AID 1128).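 Also: score merges feature fluorescence with signal-to-noise for each printed compound spot.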 To be noted: anti-His Alexa647 antibody binding, higher = more signal.
The subject of assay [2] is Human papillomavirus type 1a E7 protein (residues 1-88). The assay is described as follows: HPV1a E7 small-molecule binders, primary screen, biochemical, small-molecule microarray, residues 1-88, 635 nm (AID 1129). The note with it: small-molecule microarray binding, fluorescence 635 nm; higher = more signal.
Assay [3] concerns the target Focal adhesion kinase 1 (Homo sapiens) (UniProt Q05397). Nature of the assay: small-molecule microarray binders of FAK, primary screen, biochemical, 635/667 nm fluorescence, BSA, DTT (AID 1130).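 Also: composite of spot emission at 667 nm and signal to noise over triplicate slides.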 The note with it: PTK2 binding, 635 nm fluorescence, higher = more signal.
The test system of assay [4] is Fibrinogen (Alexa647-labelled). Nature of the assay: fibrinogen binders on compound microarrays, profiling panel, artefact control for SMM control-protein annotation, biochemical, small-molecule microarray, 635/667 nm fluorescence (AID 1131).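 Also: z-score merges 667 nm fluorescence with per-spot signal-to-noise over triplicate slides.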 To be noted: fibrinogen-A647 binding fluorescence, higher = more signal.
Assay [5] has as its target Follistatin (Homo sapiens) (UniProt P19883). Nature of the assay: follistatin binders on small-molecule microarrays, primary screen, biochemical, small-molecule microarray, 635/667 nm fluorescence (AID 1132). To be noted: FST binding, 635 nm fluorescence, higher = more signal.
For assay [6], the target named is Fibroblast growth factor 2 (Homo sapiens) (UniProt P09038). The assay is described as follows: FGF2 binders on small-molecule microarrays, primary screen, biochemical, small-molecule microarray, 635/667 nm fluorescence (AID 1133). To be noted: small-molecule microarray binding, FGF2, fluorescence 635/667; higher = more signal.
Assay [7] is described as follows: mitochondrial membrane potential change in A549 cells, profiling panel, cell-based, JC-1 fluorescence, basal, 24 h, 100 nL (AID 1138).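 Also: A549 lung adenocarcinoma cells under basal conditions with no added stimulus; test concentration not given here.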 The note with it: higher = more signal.
The subject of assay [8] is Lefty1. The assay is described as follows: Lefty1 binders on small-molecule microarrays, primary screen, biochemical, small-molecule microarray, 635/667 nm fluorescence (AID 1139). To be noted: small-molecule microarray binding, fluorescence 635/667; higher = more signal.
Assay [9] relates to wheat germ agglutinin (Triticum aestivum), Alexa647-labelled. Nature of the assay: wheat germ agglutinin binders on compound microarrays, profiling panel, artefact control for SMM control-protein annotation, biochemical, small-molecule microarray, 635/667 nm fluorescence (AID 1140).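 Also: score merges 667 nm feature emission with signal to noise over triplicate slides.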 The note with it: WGA-A647 binding, 635 nm fluorescence, higher = more signal.
The target of assay [10] is Luciferin 4-monooxygenase (Photinus pyralis) (UniProt P08659). The assay is described as follows: firefly luciferase enzyme inhibitors, primary screen, biochemical, luminescence, purified enzyme, 2006 set (AID 1141).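 Also: cell-free assay with purified firefly luciferase at 100 ng per well in PBS; test concentration not given here.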 The note with it: SteadyGlo luminescence, 30 min, higher = more signal, called active from +8 up or from −8 down.
Assay [11] deals with Wnt5a (protein binding on small-molecule microarray). The assay is described as follows: Wnt5a binders on small-molecule microarray, primary screen, biophysical, 635/667 nm fluorescence (AID 1142).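 Also: fluorescence read at 667 nm with signal to noise per printed feature.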 The note with it: 635 nm fluorescence, higher = more signal.
Assay [12] in a line: cell viability in Huh7 cells, primary screen, cytotoxicity control for HCV replication inhibitor project, CellTiter-Glo luminescence, basal, 48 h (AID 1143).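 Also: Huh7 hepatoma cells carrying a hepatitis C replication reporter with no stimulus; test concentration not given here.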 The note with it: Huh7 HCV replicon, higher = more signal, called active from +8 up or from −8 down. A general note: ATP-based viability assays read luminescence as a measure of living cells.
Assay [13] in a line: P. aeruginosa biofilm formation inhibitors, primary screen, PAO1 strain, BacTiter-Glo luminescence, LB-PBS (AID 1144). The note with it: 12 h, higher = more signal.
A short description of assay [14]: CREB reporter modulators without forskolin, primary screen, cell-based, PC12, CRE-LacZ reporter, unstimulated (AID 1145). To be noted: no forskolin, luminescence, 4.5 h, higher = more signal, called active from +8 up or from −8 down.
Assay [15] in a line: CREB reporter modulators under forskolin, primary screen, cell-based, PC12, CRE-LacZ reporter, forskolin-stimulated (AID 1146).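 Also: PC12 cells with 6xCRE LacZ reporter stimulated by forskolin 10 µM; beta-galactosidase reporter signal reflecting CREB driven transcription.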 To be noted: luminescence, 4.5 h, higher = more signal, called active from +8 up or from −8 down.
Assay [16] deals with Streptavidin (Streptomyces avidinii) (UniProt P22629). The assay is described as follows: streptavidin binders on small-molecule microarray, primary screen, artefact control for SMM compound annotation, biophysical, 635/667 nm fluorescence (AID 1147).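 Also: signal reflects streptavidin binding to arrayed compounds as a control protein.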 To be noted: streptavidin binding, higher = more signal.
A short description of assay [17]: small-molecule binders of probe aInhba, primary screen, biochemical, small-molecule microarray, 635/667 nm fluorescence (AID 1148).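 Also: score merges 667nm spot fluorescence with signal-to-noise for antibody binding to printed compounds.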 The note with it: higher = more signal.
The target in assay [18] is Torsin-1A (Homo sapiens) (UniProt O14656). Nature of the assay: torsin A binders from cell lysate, primary screen, small-molecule microarray, wild-type, 635/667 nm (AID 1149). To be noted: COS7 hTOR1A-WT lysate, 635 nm fluorescence, higher = more signal.
For assay [19] the target is unchanged. The assay is described as follows: small-molecule binders of mutant TOR1A in lysate, primary screen, cell lysate, small-molecule microarray, COS7 lysate, 635/667 nm fluorescence (AID 1150).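 Also: score pools 667 nm emission and signal to noise measuring lysate protein binding.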 The note with it: COS7 hTOR1A mutant lysate, 635 nm fluorescence, higher = more signal.
Assay [20] concerns Sonic hedgehog protein (Shh). Nature of the assay: small-molecule binders of Shh protein, primary screen, biochemical, small-molecule microarray, 635/667 nm fluorescence (AID 1151).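 Also: Shh protein binding to compounds spotted on small-molecule microarray slides; score combines spot fluorescence intensity with signal-to-noise across triplicate slides.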 To be noted: small-molecule microarray binding, 635 nm fluorescence; higher = more signal.

Calls of active or inactive are those of the source. Unless noted, no rule for the calls is given here.

Chain of Focal adhesion kinase 1 (Homo sapiens) (Q05397 whole entry, looked up): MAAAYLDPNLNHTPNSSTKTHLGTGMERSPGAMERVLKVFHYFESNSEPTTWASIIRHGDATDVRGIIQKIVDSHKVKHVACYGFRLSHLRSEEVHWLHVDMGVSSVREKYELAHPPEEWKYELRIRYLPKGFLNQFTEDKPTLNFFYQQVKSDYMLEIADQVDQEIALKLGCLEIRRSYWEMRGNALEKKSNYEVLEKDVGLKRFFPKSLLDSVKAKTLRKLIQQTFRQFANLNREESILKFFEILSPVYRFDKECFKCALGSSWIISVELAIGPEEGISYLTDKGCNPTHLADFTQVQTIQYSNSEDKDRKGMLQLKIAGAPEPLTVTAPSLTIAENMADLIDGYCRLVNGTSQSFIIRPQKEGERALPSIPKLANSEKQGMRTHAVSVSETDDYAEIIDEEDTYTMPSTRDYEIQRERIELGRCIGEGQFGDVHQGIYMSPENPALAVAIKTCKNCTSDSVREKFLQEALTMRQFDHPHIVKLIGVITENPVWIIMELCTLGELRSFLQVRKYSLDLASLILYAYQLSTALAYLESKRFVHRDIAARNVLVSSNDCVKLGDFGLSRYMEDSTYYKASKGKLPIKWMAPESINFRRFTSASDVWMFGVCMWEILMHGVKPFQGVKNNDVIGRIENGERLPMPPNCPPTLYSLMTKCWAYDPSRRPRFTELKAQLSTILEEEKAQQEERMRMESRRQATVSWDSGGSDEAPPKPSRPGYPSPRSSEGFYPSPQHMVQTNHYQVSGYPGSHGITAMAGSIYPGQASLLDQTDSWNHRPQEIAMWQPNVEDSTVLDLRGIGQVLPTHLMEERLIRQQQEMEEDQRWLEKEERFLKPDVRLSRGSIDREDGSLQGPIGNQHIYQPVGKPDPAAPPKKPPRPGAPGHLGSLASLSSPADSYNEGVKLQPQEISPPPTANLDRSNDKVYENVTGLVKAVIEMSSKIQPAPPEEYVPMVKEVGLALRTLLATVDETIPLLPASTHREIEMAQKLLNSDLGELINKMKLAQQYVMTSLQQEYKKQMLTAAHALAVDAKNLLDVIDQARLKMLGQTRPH
Chain of Torsin-1A (Homo sapiens) (O14656 whole entry, looked up): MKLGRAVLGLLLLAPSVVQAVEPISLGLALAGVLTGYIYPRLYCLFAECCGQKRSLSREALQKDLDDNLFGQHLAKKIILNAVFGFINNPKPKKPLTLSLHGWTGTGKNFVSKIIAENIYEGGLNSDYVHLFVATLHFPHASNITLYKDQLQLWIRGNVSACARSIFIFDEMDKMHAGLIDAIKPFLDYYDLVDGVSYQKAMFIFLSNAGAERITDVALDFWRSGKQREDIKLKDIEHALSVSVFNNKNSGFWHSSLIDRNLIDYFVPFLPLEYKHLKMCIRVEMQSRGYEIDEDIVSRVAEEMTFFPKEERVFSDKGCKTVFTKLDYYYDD
Chain of Streptavidin (Streptomyces avidinii) (P22629 whole entry, looked up): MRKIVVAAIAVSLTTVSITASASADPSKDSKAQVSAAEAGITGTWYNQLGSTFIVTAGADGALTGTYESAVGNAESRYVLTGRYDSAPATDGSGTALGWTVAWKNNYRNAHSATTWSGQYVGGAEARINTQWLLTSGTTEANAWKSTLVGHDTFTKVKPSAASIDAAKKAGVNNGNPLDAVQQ
Chain of Follistatin (Homo sapiens) (P19883 whole entry, looked up): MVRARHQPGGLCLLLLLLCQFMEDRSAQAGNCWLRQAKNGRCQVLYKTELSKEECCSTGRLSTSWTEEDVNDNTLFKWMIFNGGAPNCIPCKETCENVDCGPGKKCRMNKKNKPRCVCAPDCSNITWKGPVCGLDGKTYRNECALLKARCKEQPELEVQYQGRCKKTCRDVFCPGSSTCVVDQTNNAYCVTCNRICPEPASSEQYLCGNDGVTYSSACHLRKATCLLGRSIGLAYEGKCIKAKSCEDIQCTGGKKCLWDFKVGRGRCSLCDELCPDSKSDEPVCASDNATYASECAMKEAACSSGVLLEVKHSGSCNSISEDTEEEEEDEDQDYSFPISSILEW
Chain of Fibroblast growth factor 2 (Homo sapiens) (P09038 whole entry, looked up): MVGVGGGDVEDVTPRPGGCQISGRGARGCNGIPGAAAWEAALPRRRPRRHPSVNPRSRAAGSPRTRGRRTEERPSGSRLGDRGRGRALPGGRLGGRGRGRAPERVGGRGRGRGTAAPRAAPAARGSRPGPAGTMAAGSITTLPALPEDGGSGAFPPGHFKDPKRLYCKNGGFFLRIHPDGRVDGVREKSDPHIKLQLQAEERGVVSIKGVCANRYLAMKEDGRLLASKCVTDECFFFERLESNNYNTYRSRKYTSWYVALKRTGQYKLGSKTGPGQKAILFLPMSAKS
Chain of Luciferin 4-monooxygenase (Photinus pyralis) (P08659 whole entry, looked up): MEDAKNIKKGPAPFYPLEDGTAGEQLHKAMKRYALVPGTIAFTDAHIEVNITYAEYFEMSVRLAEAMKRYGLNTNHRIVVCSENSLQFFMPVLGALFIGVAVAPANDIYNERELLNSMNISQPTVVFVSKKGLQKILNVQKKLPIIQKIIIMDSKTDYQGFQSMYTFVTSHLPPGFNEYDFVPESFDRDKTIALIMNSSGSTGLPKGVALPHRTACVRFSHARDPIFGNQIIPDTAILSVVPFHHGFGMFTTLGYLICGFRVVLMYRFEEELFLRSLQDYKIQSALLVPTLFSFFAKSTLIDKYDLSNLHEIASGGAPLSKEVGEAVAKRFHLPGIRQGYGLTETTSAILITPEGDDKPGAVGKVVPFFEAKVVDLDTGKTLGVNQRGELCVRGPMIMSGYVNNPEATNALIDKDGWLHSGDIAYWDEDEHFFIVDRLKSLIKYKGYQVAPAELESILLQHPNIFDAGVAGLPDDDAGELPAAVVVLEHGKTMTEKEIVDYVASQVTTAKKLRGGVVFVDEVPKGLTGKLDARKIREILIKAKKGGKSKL

Turning to `CCCCNC(=O)c1ccc(C#C[Si](C)(C)C)c(OC(C)=O)c1`, the composite z-score in assay [1] came out at 0.312; in [2] it was 0.689; in assay [3], 0.193; in [4], 0.0903; in [5], 0.389; in assay [6] it was 0.326. The composite z-score is 0.479 in assay [8]; -0.0014 in assay [9]; -0.0504 in assay [11]; 0.184 in assay [16]; -0.12 in [17]; 0.18 in assay [18]. Besides, the composite z-score was determined as 1.1 in [19] and 0.985 in assay [20]. Also, the z-score in assay [7] was -1.35; in assay [10] it was 0.229 (inactive); in assay [12] it was -0.155 (inactive); in [13], 0.305 (inactive); in assay [14], -0.773 (inactive); in [15], 0.0361 (inactive).
On to `COc1ccc(NN2C(C(O)c3ccc(OC)cc3)C=CC3C(=O)N(C4CCCCC4)C(=O)C32)cc1` (stereo not given), for which the composite z-score was 0.679 in assay [1]; 1.18 in [2]; 0.349 in assay [3]; 0.92 in assay [4]; 0.977 in assay [5]; -0.0659 in [6]. Moreover, the composite z-score was 0.433 in assay [8]; 0.701 in assay [9]; 0.219 in assay [11]; 0.964 in assay [16]; -0.0313 in assay [17]; 0.118 in assay [18]. In addition, the composite z-score in [19] was found to be 0.202; in assay [20], 0.0867. Further, the z-score in [7] is 0.017; in assay [10], 1.25 (inactive); in assay [12] it was -0.914 (inactive); in assay [13], -0.257 (inactive); in assay [14], -0.163 (inactive); in [15] it was -0.211 (inactive).
On to `COc1ccc([Si](C)(C)[C@H]2[C@H](CC(=O)N3Cc4ccccc4C[C@H]3CO)O[C@@]3(C(=O)N(Cc4cccc(N5C(=O)c6cccc7cccc5c67)c4)c4ccccc43)[C@@H]2C)cc1`, for which the composite z-score in assay [1] is 0.577; in assay [2], 1.16; in assay [3] it was 0.463; in assay [4], -0.0297; in assay [5] it was 1.18; in [6] it was 1.59. For the same compound, the composite z-score is 1.53 in [8]; 0.108 in [9]; 0.862 in assay [11]; 0.159 in [16]; -0.0107 in assay [17]; 1.39 in assay [18]. The results for the composite z-score in [19] and in assay [20] were 0.736 and 2.23, respectively. The z-score in assay [7] was 1.03; in assay [10] it was -1.53 (inactive); in assay [12], -4.55 (inactive); in assay [13] it was -0.765 (inactive); in assay [14] it was 11 (active); in assay [15], -1.41 (inactive).
Regarding `CC(C)CNC(=O)[C@@H]1c2ccccc2C(=O)N(C(C)C)[C@H]1c1ccc(CO)cc1`, the composite z-score was -0.306 in assay [1]; -0.341 in [2]; -0.155 in assay [3]; -1.18 in [4]; 0.659 in assay [5]; 0.427 in assay [6]. The composite z-score in [8] was -0.481; in assay [9] it was 0.775; in assay [11] it was 0.0274; in assay [16], -1.16; in [17], -0.0986; in [18] it was 1.13. The composite z-score in [19] stood at 0.0411; in assay [20] it was 0.35. Besides, the z-score in [7] was 0.484; in [10] it was -0.207 (inactive); in assay [12], -1.93 (inactive); in assay [13], -0.753 (inactive); in assay [14], -0.179 (inactive); in assay [15] it was -0.739 (inactive).
With `C=CCOC(=O)[C@H]1[C@@H]2C(=O)O[C@@H](c3ccccc3)[C@@H](c3ccccc3)N2[C@@H](c2ccc(OCCOC(=O)[C@@H]3C[C@@H]4C(=O)N[C@@H](CC(C)C)C(=O)N4[C@@H]3c3ccc(O)cc3)cc2)[C@]12C(=O)Nc1ccc(I)cc12`, the composite z-score was found to be 0.785 in assay [1]; 0.935 in assay [2]; 0.443 in [3]; 0.761 in assay [4]; 1.08 in assay [5]; 1.89 in assay [6]. Also, the composite z-score is 0.677 in assay [8]; 0.902 in assay [9]; 0.15 in [11]; 0.149 in assay [16]; -0.0791 in assay [17]; 0.637 in assay [18]. For the same compound, the results for the composite z-score in assay [19] and in [20] were 1.22 and 1.91, respectively. Further, the z-score was -0.946 in [7]; -2.13 (inactive) in [10]; -0.901 (inactive) in assay [12]; -1.3 (inactive) in assay [13]; 0.281 (inactive) in assay [14]; 0.318 (inactive) in assay [15].
